Compound activity deposited in PubChem by several laboratories.
Only some compounds are listed: those with a hit (about 0.82% of all), similar ones and a draw of the others.
Cardiac RTF inh: cardiac RTF calcium desensitization; inhibition, % at 7.15 µM; AID 493244; P19429+P45379; IANBD-labeled cardiac RTF, Ca2+ fluorescence; 340,000 compounds, 0.12% hits;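 active means inhibition above the mean inhibition of all tested compounds plus 3 SD, cut at about 17% in these data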;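 further: assay run at fixed EC70 calcium of 1.6 mM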
RTF Ca sens act: increases calcium sensitivity of human cardiac regulated thin filaments; activation, % at 7.2 µM; 340,000 compounds, 0.24% hits; IANBD-labeled TnC RTF fluorescence at EC20 calcium; 0% EC20 calcium, 100% full calcium; P19429+P45379;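 active means activation above the mean over all tested compounds plus 3 SD, cut at about 30% in these data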;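 further: rise in fluorescence read as greater calcium sensitivity of cardiac thin filaments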
LANA DNA inh: KSHV C-LANA DNA binding inhibition. inhibition, % at 9 µM. 340,000 compounds, 0.078% hits. AID 504423. MBP-C-LANA/FAM-LBS DNA binding, fluorescence polarization;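 active means highest replicate inhibition at or above 60% at 9 µM, even if other replicates fall short; inactive means all replicates below 60% inhibition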;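 further: 0% = neutral control wells and 100% = 4 µM acridine orange control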
E coli Lon inh: inhibits E. coli Lon protease; P0A9M0; purified E. coli Lon protease, fluorescence polarization; inhibition, % at 7.94 µM; 360,000 compounds, 0.42% hits; AID 602123; in the data active means inhibition above about 13%, passing the limit was not always enough;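 further: 0% = enzyme with probe and DMSO and 100% = no enzyme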
Target sequence (P0A9M0 whole entry, looked up): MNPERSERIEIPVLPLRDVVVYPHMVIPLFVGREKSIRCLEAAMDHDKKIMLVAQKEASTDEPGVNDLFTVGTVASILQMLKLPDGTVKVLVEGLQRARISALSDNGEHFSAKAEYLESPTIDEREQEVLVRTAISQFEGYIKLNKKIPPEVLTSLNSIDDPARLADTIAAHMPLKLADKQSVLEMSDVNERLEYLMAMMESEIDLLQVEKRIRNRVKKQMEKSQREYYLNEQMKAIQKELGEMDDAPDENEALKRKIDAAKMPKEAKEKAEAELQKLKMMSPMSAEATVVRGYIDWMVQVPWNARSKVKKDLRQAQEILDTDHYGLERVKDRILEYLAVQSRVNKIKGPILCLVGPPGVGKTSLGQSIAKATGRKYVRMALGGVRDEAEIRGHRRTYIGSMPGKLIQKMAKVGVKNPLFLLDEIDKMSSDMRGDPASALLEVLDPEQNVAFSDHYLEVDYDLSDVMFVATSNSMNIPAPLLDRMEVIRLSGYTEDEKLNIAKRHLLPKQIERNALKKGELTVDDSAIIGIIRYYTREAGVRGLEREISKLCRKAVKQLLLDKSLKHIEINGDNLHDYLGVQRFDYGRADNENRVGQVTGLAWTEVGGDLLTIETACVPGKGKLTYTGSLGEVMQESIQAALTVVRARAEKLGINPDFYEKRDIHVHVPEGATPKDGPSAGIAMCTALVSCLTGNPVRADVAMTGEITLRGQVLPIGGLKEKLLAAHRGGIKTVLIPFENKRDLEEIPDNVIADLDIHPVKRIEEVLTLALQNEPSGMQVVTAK
Keap1 Nrf2 FP: Keap1-Nrf2 (human) interaction inhibition; Keap1 Kelch-Nrf2 peptide fluorescence polarization, 1536-well; Q14145; 340,000 compounds, 0.15% hits; inhibition, % at 9.4 µM; AID 504523; in the data active means inhibition above about 12%;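 further: human Keap1 Kelch domain with fluorescein labeled Nrf2 9mer peptide probe; 0% = neutral control wells and 100% = peptide positive control; higher means more block of Keap1 binding to Nrf2 peptide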
Numbers without * were called inactive; i = inactive; / = no result shown; + = active, no number.

SMILES	Cardiac RTF inh	RTF Ca sens act	LANA DNA inh	E coli Lon inh	Keap1 Nrf2 FP
CCCCNC(=O)c1cnc(Cc2c[nH]c3ccccc23)c(I)c1	/	/	/	-4.8	/
Cc1cc(C)cc(N=Cc2[nH]c3ccc(Br)c(Cl)c3c2O)c1	-87.6	64.5*	1.5	-8.8	-1.3
CC1=C(C(=O)OC2CCCCCC2)C(c2ccc(C)o2)C2=C(CCCC2=O)N1 (stereo not given)	5.5	-3.9	0.8	1.8	-5.8
CC1(C)CC(=O)C2=C(C1)Nc1ccccc1NC2c1ccc(F)c(F)c1 (stereo not given)	-5.0	2.2	-0.7	5.1	-0.9
O=C(NCCO)OC1CC2CC1[C@H]1CCCCN1C2=O (stereo not given in full)	/	/	/	-2.2	/
CCN(CC)c1nc2ccccc2nc1C(C#N)C(=O)NCCc1ccccc1 (stereo not given)	-26.9	65.5*	2.2	-9.8	-0.7
O=C(O)C1Nc2c(O)cccc2C2C=CCC12 (stereo not given)	34.1*	-31.4	13.4	9.2	2.5
Cc1cccc(N=Cc2[nH]c3ccc(Br)c(Cl)c3c2O)c1	-86.7	63.1*	0.4	-190.8	0.7
COC(=O)[C@]12CCCCC=C1N(Cc1cccc3ccccc13)C(=O)[C@H](CC(=O)NCCC(C)C)C2	/	/	/	4.4	/
NC(=O)c1c(N)sc2c1CCCCC2	-1.2	30.0*	4.4	5.2	-7.5
CCN(CC)Cc1c(O)ccc2c1O/C(=C\C=C\c1ccccc1)C2=O	-164.9	112.8*	14.5	-77.1	-83.8
COc1cccc(-c2noc(CCC(=O)NCCc3ccccc3)n2)c1	-4.9	3.0	-0.5	-1.6	-3.8
Cc1nc(NC(=O)c2ccccc2)sc1-c1cc(C(=O)N2CCOCC2)nn1Cc1ccccc1	/	/	/	-12.7	/
CC(C(=O)Nc1ccc(C(=O)O)c(O)c1)N1C(=O)/C(=C\c2ccco2)SC1=S (stereo not given)	4.6	-10.7	100.5*	-32.1	0.2
Cc1cc(O)c(CN(C)C)c2c1C(=O)/C(=C/c1ccco1)O2	-35.0	35.9*	19.1	-24.4	-4.6
O=C1c2cccc3cccc(c23)C(=O)N1CCO	/	/	/	11.9	/
O=c1oc2ccc3ccccc3c2cc1-c1nnc(-c2ccccc2)o1	-6.5	-5.9	1.1	-3.9	3.4
CCc1ccc(N2CC(C(=O)OCC(=O)N(CC)c3c(N)n(Cc4ccccc4)c(=O)[nH]c3=O)CC2=O)cc1 (stereo not given)	-18.0	13.1	/	-3.5	187.5*
CCN(CC)c1ccc2cc(-c3nc4ccccc4[nH]3)c(=O)oc2c1	i	+	20.8	-192.8	-16.2
CCc1ccc(C2C(C#N)=C(N)SC(N)=C2C#N)cc1	-42.7	40.4*	-3.4	-496.6	-18.0
CC(C)(CS(=O)(=O)[O-])NC(=O)CC[N+](C)(C)CCO	-7.3	-5.7	81.7*	-4.6	-1.3
O=C(/C=C/Sc1ccccc1)c1ccc(Cl)cc1	-1.2	-4.2	-0.1	-8.3	-0.5
CCN(CC)c1ccc2cc(-c3nnc(-c4ccccc4)o3)c(=O)oc2c1	i	704.9*	10.1	-434.3	-41.9
N#C/C(=C\c1ccc(N2CCCCC2)o1)C(N)=O	-57.6	55.7*	-17.6	-425.9	-57.5
O=C(COC(=O)CCc1c[nH]c(=O)[nH]1)Nc1ccccc1	-15.1	1.4	5.7	24.0*	6.7
SMILES	Cardiac RTF inh	RTF Ca sens act	LANA DNA inh	E coli Lon inh	Keap1 Nrf2 FP
NC(=O)NC(=O)COC(=O)c1cccc(NS(=O)(=O)/C=C/c2ccccc2)c1	-4.2	38.1*	2.1	8.1	-2.2
O=C(CN1C(=O)/C(=C/c2ccco2)SC1=S)Nc1ccc(C(=O)O)c(O)c1	7.2	-7.7	108.0*	-52.3	-8.9
O=S(=O)(NCCN1CCOCC1)c1ccc(F)c(Cl)c1	0.3	5.6	1.9	2.3	-1.0
COc1ccc(NS(=O)(=O)c2ccc3c(c2)[C@H]2C=CC[C@H]2[C@@H](c2ccc(C(=O)O)cc2)N3)cc1	15.8	-25.3	113.0*	11.8	2.6
CN1C2CCC1/C(=C/c1cccn1C)C(=O)/C2=C\c1cccn1C	-289.7	367.2*	-77.7	-148.5	-262.1
Cc1nnc(SCC(=O)NC2(C#N)CCCCC2)n1N	/	/	/	-3.9	/
Cc1cccc2sc(=S)[nH]c12	/	/	/	-4.0	/
CCOC(=O)C(Cc1ccnc2ccccc12)=NO	-3.7	-4.8	0.5	4.5	-0.1
Cc1cc(Cl)ccc1OCc1cn2cccnc2n1	-7.3	-3.8	-0.2	-6.5	-2.8
CN(C)NC(=O)c1ccc([N+](=O)[O-])s1	5.0	30.9*	0.4	2.7	-3.2
